Most compounds without a hit are left out; they make up all but 8.1% or so of the library.
Shh pathway inh: blocks Sonic Hedgehog signaling. Shh-LIGHT2 Gli-luciferase reporter, 30 h. inhibition, % (test concentration not listed). hit rate 2.1% among 22,000. AID 2313;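 active means mean inhibition across valid replicates above about 65%, limit read from the data; inconclusive means mean under the limit, yet half or more replicates past it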;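 further: pathway switched on by Shh-conditioned medium diluted 1 in 25 in low serum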
MITF inhib: MITF inhibition; TRPM1 promoter luciferase, luminescence, 24 h; inhibition, % (concentration not given with the values); hit rate 0.28% among 37,000; in the data active means inhibition above about 85%; inconclusive means no clear call, values can overlap the other calls; inactive means below about 68%;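 further: human melanocyte line stably carrying TRPM1 promoter luciferase reporter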
NOMO-1 viab: STK33 inhibitor candidate reducing NOMO-1 cell viability; NOMO-1 AML viability, CellTiter-Glo luminescence, 72 h; inhibition, % (test concentration not listed); hit rate 7.5% among 37,000; in the data active means inhibition above about 80%; inconclusive means no clear call, values can overlap the other calls
Starred values were filed as active, the others as inactive; ? = inconclusive; . = not tested or not shown.

SMILES	Shh pathway inh	MITF inhib	NOMO-1 viab
COc1ccccc1NC(=O)CSc1nc2ccccc2c(=O)n1-c1ccc(C)cc1	.	-6.1	-6.1
C[C@@H]1CN([C@H](C)CO)C(=O)Cc2cc(NS(=O)(=O)c3ccc(F)cc3)ccc2O[C@@H]1CN(C)Cc1ccc2c(c1)OCO2	0.8	-10.8	18.2
O=C(Cn1cc(C(=O)c2cccs2)c2ccccc21)Nc1ccccc1	.	52.5	28.3
CC1CC(=O)C2=C(C1)C(Cl)C(O)C1(O)C2C(=O)c2cccc(O)c2C1O (stereo not given)	9.8	34.4	101.3*
C=C1C(=O)O[C@@H]2/C=C(/C)CC/C=C(/C(=O)O)C[C@@H](OC(=O)/C(C)=C/C)C12 (stereo not given in full)	-28.9	-30.3	38.1
C[C@@H]1CN([C@H](C)CO)C(=O)c2cccc(NC(=O)Nc3ccc(C(F)(F)F)cc3)c2O[C@@H]1CN(C)Cc1ccncc1	-8.3	-2.9	8.0
C[C@@H]1CN([C@H](C)CO)C(=O)c2cc(NC(=O)Nc3ccc(F)cc3)ccc2O[C@@H]1CN(C)C(=O)Nc1ccc(C(F)(F)F)cc1	-4.5	12.8	48.2
Cc1ccc(S(=O)(=O)N(C)C[C@H]2Oc3c(NC(=O)NC4CCCCC4)cccc3C(=O)N([C@@H](C)CO)C[C@H]2C)cc1	10.6	13.4	35.6
CCc1ccc(C2C(C#N)=C(C)NC3=C2C(=O)CC(C)(C)C3)cc1 (stereo not given)	.	33.0	86.1*
C[C@@H]1CN([C@H](C)CO)C(=O)c2cc(NC(=O)Cc3cn(C)c4ccccc34)ccc2O[C@@H]1CN(C)Cc1ccccc1	.	9.4	45.3
CSc1ccc(C2N[C@@H](C(=O)O)C(C)(C)S2)cc1 (stereo not given in full)	2.5	9.2	-7.5
C=C(C)C1Cc2cc(C(C)=O)ccc2O1 (stereo not given)	-16.8	.	.
C[C@H](CO)N1C[C@H](C)[C@H](CN(C)Cc2ccccc2)Oc2ccc(NS(=O)(=O)c3ccc(Cl)cc3)cc2CC1=O	5.5	4.6	?
Cc1csc2sc(COC(=O)Nc3ccccc3)c(C)c12	?	13.2	120.2*
COC(=O)c1ccccc1NC(=O)Cn1ccc([N+](=O)[O-])n1	.	-11.8	-11.1
OCCCn1c(-c2ccccc2)cn2c3ccccc3nc12	.	97.7*	-8.2
CC(C)NC(=O)Nc1ccc2c(c1)CC(=O)N([C@@H](C)CO)C[C@@H](C)[C@@H](CN(C)Cc1ccc(-c3ccccc3)cc1)O2	19.4	22.1	94.3*
COc1ccc(NC(=O)Nc2ccc3c(c2)C(=O)N([C@H](C)CO)C[C@@H](C)[C@@H](CN(C)Cc2ccc4c(c2)OCO4)O3)cc1	.	0.9	9.4
COC(=O)c1cc2c(C)nn(-c3ccccc3)c2s1	-9.3	-1.4	8.5
C[C@H](CO)N1C[C@H](C)[C@@H](CN(C)Cc2ccc(-c3ccccc3)cc2)Oc2ccc(NC(=O)Nc3ccc4c(c3)OCO4)cc2C1=O	-7.2	-7.2	120.3*
C[C@@H]1CN([C@@H](C)CO)C(=O)c2cccc(NC(=O)Nc3ccccc3)c2O[C@@H]1CN(C)Cc1ccc(C(=O)O)cc1	18.7	-9.4	9.8
CC(=O)/C=C/C1(O)C(C)CCC2C(C)(C)CCCC21C (stereo not given)	-9.7	-14.6	37.5
c1ccc(CNc2nc3ccccc3n2CCN2CCCCC2)nc1	.	-9.9	11.3
CC(C)NC(=O)Nc1ccc2c(c1)C(=O)N([C@@H](C)CO)C[C@@H](C)[C@@H](CN(C)Cc1ccc3c(c1)OCO3)O2	.	-11.3	-2.6
Cc1noc(C)c1S(=O)(=O)Nc1cccc2c1O[C@H](CN(C)Cc1ccc(C(=O)Nc3ccccc3N)cc1)[C@H](C)CN([C@H](C)CO)C2=O	.	11.0	117.6*
SMILES	Shh pathway inh	MITF inhib	NOMO-1 viab
COc1cccc(/C=N/O)c1O	23.8	-30.6	8.0
Oc1ccc(Cl)c2cccnc12	-8.5	37.3	110.0*
C[C@@H]1CCCCO[C@@H](CN(C)Cc2ccc(Cl)c(Cl)c2)[C@@H](C)CN([C@H](C)CO)C(=O)c2cc(NS(=O)(=O)c3ccc(Cl)cc3)ccc2O1	-57.2	54.8	72.6
C[C@@]12C[C@]3(O)O[C@H](O1)C1(COC(=O)c4ccccc4)[C@H]3C[C@@]12O[C@@H]1O[C@H](COC(=O)c2ccccc2)[C@@H](O)[C@H](O)[C@H]1O	-10.8	10.9	-6.6
CC1CCC2(NC1)OC1CC3C4CC=C5CC(O[C@@H]6O[C@H](CO)[C@@H](O[C@@H]7O[C@@H](C)[C@H](O)[C@@H](O)[C@H]7O)[C@H](O)[C@H]6O)CCC5(C)C4CCC3(C)C1C2C (stereo not given in full)	6.0	2.7	6.8
COc1ccc(NC(=O)Nc2ccc3c(c2)CC(=O)N([C@H](C)CO)C[C@@H](C)[C@@H](CN(C)Cc2ccc(C(F)(F)F)cc2)O3)cc1	?	20.4	90.2*
C[C@H](CO)N1C[C@H](C)[C@H](CN(C)S(=O)(=O)c2ccc(Cl)cc2)Oc2c(NC(=O)CCCCCC(=O)Nc3ccccc3N)cccc2C1=O	.	13.6	119.3*
C[C@H](CO)N1C[C@H](C)[C@@H](CN(C)S(=O)(=O)c2ccccc2)Oc2c(NC(=O)c3nc4ccccc4s3)cccc2C1=O	-16.4	-0.8	29.9
C[C@@H]1CN([C@H](C)CO)C(=O)c2cccc(NC(=O)CCCCCC(=O)Nc3ccccc3N)c2O[C@@H]1CN(C)Cc1ccc2c(c1)OCO2	.	13.7	68.4
CCc1cc(C)cc(OCCn2cc(C=C3C(=O)NC(=O)NC3=O)c3ccccc32)c1	-0.7	47.4	121.5*
C[C@@H]1CN([C@@H](C)CO)C(=O)c2cccc(NC(=O)Nc3ccc4c(c3)OCO4)c2O[C@H]1CN(C)Cc1ccccc1	15.2	34.5	106.6*
CC(=O)Oc1ccc2occ(C(=O)c3ccc(Br)s3)c2c1	-27.2	-21.9	41.3
C[C@H]1CN([C@@H](C)CO)C(=O)Cc2cc(NC(=O)Nc3ccc(F)cc3)ccc2O[C@@H]1CN(C)Cc1ccc(-c2ccccc2)cc1	-68.3	-11.1	105.8*
CC(C)(C)NC(=O)Cn1cc(C(=O)c2ccco2)c2ccccc21	.	2.5	26.2
C[C@@H]1CN([C@@H](C)CO)C(=O)c2cccc(NC(=O)Nc3ccc4c(c3)OCO4)c2O[C@H]1CN(C)Cc1ccc(C(=O)O)cc1	-40.8	-48.7	13.9
NC(=O)CN1C(=O)C(O)(CC(=O)c2cccnc2)c2ccccc21 (stereo not given)	.	10.1	-6.9
O=C(O)CCC(=O)Nc1ccc(Cc2ccncc2)cc1	-14.7	-9.8	-16.2
CCn1ncc(CN(C)C(=O)c2cc(-c3cccnc3)nc3ccc(Cl)cc23)c1C	.	64.8	70.5
C[C@H]1CN([C@@H](C)CO)C(=O)c2cccc(NC(=O)NC3CCCCC3)c2O[C@H]1CN(C)S(=O)(=O)c1ccc(Cl)cc1	112.3*	63.3	97.5*
COC(=O)CC(O)(CCCC(C)(C)O)C(=O)O[C@@H]1C(OC)=C[C@]23CCCN2CCc2cc4c(cc2[C@@H]13)OCO4 (stereo not given in full)	103.7*	93.4*	98.8*
C[C@H](CO)N1C[C@H](C)[C@H](CN(C)C(=O)NC2CCCCC2)Oc2ccc(NC(=O)Nc3ccc(C(F)(F)F)cc3)cc2C1=O	19.9	64.1	63.4
CC(NS(=O)(=O)c1ccc(F)cc1)C(=O)Nc1cc(Cl)ccc1Oc1ccccc1 (stereo not given)	.	5.1	29.5
C[C@@H]1CN([C@H](C)CO)C(=O)c2cc(NS(=O)(=O)c3ccccc3)ccc2O[C@H]1CN(C)Cc1ccc(C(=O)Nc2ccccc2N)cc1	.	2.8	48.1
COc1ccc(-c2nnc(SCC(=O)NC(C)(C)C)n2-c2ccccc2)cc1	.	9.4	1.4
C/C=C(/C)C(=O)O[C@H]1[C@H](OC(=O)/C=C/c2ccccc2)[C@@]23C(CC1(C)C)[C@]1(CCC4[C@@]5(C)CC[C@H](O[C@@H]6O[C@H](C(=O)O)[C@@H](O)[C@H](O[C@@H]7O[C@H](CO)[C@H](O)[C@H](O)[C@H]7O[C@@H]7O[C@@H](C)[C@H](O)[C@@H](O)[C@H]7O[C@@H]7OC[C@](O)(CO)[C@H]7O)[C@H]6O[C@@H]6O[C@H](CO)[C@H](O)[C@H](O)[C@H]6O)C(C)(C)C5CC[C@@]4(C)[C@]1(C)C[C@H]2O)O[C@H]3O (stereo not given in full)	87.8*	90.4*	120.3*
O=C(CCNc1ccc(Oc2ccccc2)cc1)c1ccco1	.	38.2	131.2*
O=C(CSC1=NC(=O)C(c2ccccc2)C(=O)N1)NC1CCCCC1 (stereo not given)	7.4	-2.2	13.0
